Bioassay records deposited in PubChem by National Center for Advancing Translational Sciences (NCATS).
D2 PAM-1 = positively modulates the human D2 dopamine receptor allosterically; P14416; HEK293 T-REx D2, calcium flux, EC20 dopamine potentiation; potentiation, % at 10 µM; 0.34% of 340,000 active; AID 485347;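 active means potentiation over 3 SD above the plate norm, cut at about 30% in these data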; further: 0% is about no effect
Target sequence (P14416 whole entry, looked up): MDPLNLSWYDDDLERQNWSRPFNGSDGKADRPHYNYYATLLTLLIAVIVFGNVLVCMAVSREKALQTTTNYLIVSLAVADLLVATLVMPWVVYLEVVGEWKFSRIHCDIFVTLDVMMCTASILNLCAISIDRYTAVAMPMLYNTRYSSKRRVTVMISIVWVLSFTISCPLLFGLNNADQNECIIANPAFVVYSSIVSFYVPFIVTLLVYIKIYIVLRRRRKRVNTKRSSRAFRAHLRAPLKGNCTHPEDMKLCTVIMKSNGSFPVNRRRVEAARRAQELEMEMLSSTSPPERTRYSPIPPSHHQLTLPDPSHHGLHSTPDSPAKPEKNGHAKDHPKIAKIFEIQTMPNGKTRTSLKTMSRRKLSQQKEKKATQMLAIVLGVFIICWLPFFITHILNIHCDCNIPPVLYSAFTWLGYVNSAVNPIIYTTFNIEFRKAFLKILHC
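Primary screen. Calcium kinetics in induced HEK293 T-REx D2 cells: compound pre-addition 180 s, EC20 dopamine, 180 s more.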
D2 antagonist = antagonists of human D2 dopamine receptor | P14416 | inhibition, % at 10 µM | AID 485344 | HEK293 TREx D2 cells, calcium flux, dopamine EC80 | 2% of 340,000 active; in the data active means inhibition above about 30%; inactive means below that, where a call was filed; further: 0% is about no effect
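Tetracycline-induced HEK293 T-REx cells expressing D2 force-coupled to calcium signalling were dye-loaded, exposed to compound for 180 s, then challenged with an EC80 of dopamine; calcium flux was followed kinetically for a further 180 s.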
D2 ag-1 = D2 dopamine receptor (human) agonism; activation, % at 2 µM; 0.53% of 340,000 active; HEK293 T-REx D2 cells, calcium flux agonist mode; P14416; AID 485358;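 active means activation over 3 SD above normal in the single-dose calcium agonist read, cut at about 30% in these data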; further: 0% is about no effect
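In this primary screen, compounds producing a positive calcium signal within 180 s of addition to tetracycline-induced, force-coupled HEK293 Trex D2 cells are flagged; cells are dye-loaded with a no-wash calcium kit beforehand.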
D2 PAM-2 = potentiates the human D2 dopamine receptor allosterically; AID 624464; potentiation, % (no concentration beside the values); DiscoveRx D2 beta-arrestin cells, luminescence, 90 min; 100% = 57 uM dopamine signal; 0.23% of 360,000 active; in the data active means potentiation above about 50%; inconclusive means mostly about 30% to 49%
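D2 cells co-treated with compound plus 50 nM dopamine (EC20) for 90 min at 37 deg C to detect potentiation. Beta-arrestin recruitment was read as enzyme-fragment luminescence after 1 h at ambient temperature. Full response was set by 57 uM dopamine.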
D2 ag-2 = human D2 receptor agonism in beta-arrestin assay; DiscoveRx PathHunter D2 beta-arrestin, luminescence, 90 min; 100% = 57 uM dopamine signal; activation, % (concentration not given with the values); 0.084% of 360,000 active; P14416; in the data active means activation above about 40%; inconclusive means between about 15% and that limit
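Agonist mode: compounds alone added to overnight-plated D2 PathHunter cells for 90 min at 37 C, with 57 uM final dopamine (EC100) defining full response. Beta-arrestin recruitment detected by chemiluminescent reagent, read after 1 h at ambient temperature.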
The depositor's hits bear a star; ? = inconclusive; nt = no result shown. In the library only some 2.4% were active in any assay of this set; here they are far more common.

SMILES	D2 PAM-1	D2 antagonist	D2 ag-1	D2 PAM-2	D2 ag-2
CS(=O)(=O)Cc1ccc(C(=O)NC2CCN(Cc3ccccc3)C2)cc1 (centres undefined)	-11	27	0	-11	2
CCNC(=O)c1ccccc1SCc1ccccc1	10	14	-1	0	3
COC(=O)c1cc(C(=O)OCC(=O)NC2CCS(=O)(=O)C2)cc([N+](=O)[O-])c1 (centres undefined)	-3	-3	1	4	2
Cn1nc(C(=O)NNC(=O)COc2ccccc2)c2ccccc2c1=O	-13	8	0	-16	-1
COc1cc2nc(Nc3ccc(C)c(C)c3)nc(N)c2cc1OC	5	30*	-1	-12	-3
COc1ccc(S(=O)(=O)N2CCC(C(=O)NCCN3CCOCC3)CC2)cc1C	-4	34*	1	-10	-4
COc1cc(NC(=O)c2cc3c(=O)n(Cc4cccs4)ccc3nc2C)cc(OC)c1OC	-2	nt	nt	nt	nt
Cc1cc(=O)oc2cc(OCCSCCN3CCCC3)ccc12	-11	3	-1	-10	-6
CC(C)C(NC(=O)c1ccc(C(C)(C)C)cc1)C(=O)Nc1cccc(S(N)(=O)=O)c1 (centres undefined)	37*	-12	-1	-42	-1
CN(C)CCCNCCCNC(=O)c1ccccn1	-5	19	-1	-4	-1
COc1ccc(Cl)cc1NC(=O)c1ccccc1C	0	32*	-1	-26	-3
COc1cc(/C=C/C(=O)NCCn2c(C)cc3ccccc32)cc(OC)c1OC	0	3	0	4	2
COc1ccc(Cn2c(C(=O)O)c(CNCc3ccc(OC)cc3OC)c3ccc(C)cc32)cc1	-4	nt	1	nt	nt
c1ccc(Cc2c[nH]c3ccccc23)cc1	6	-6	0	-3	6
COc1ccc(Cl)cc1NC(=O)NCc1ccco1	-16	18	0	-11	-5
Cc1ccc(C)c(S(=O)(=O)N2CCN(C(=O)Cc3ccc(S(=O)(=O)N4CCOCC4)s3)CC2)c1	nt	nt	nt	17	1
COc1ccccc1/C=C/CN1CCCC(CCC(=O)NCc2ccc(F)c(F)c2)C1 (centres undefined)	-20	33*	0	-11	1
CCc1ccc(CNC(=O)C2Cc3cc(S(=O)(=O)N4CCCC4)ccc3N2C(C)=O)cc1 (centres undefined)	0	-5	-1	-5	1
Cc1ccc(OCCNC(=O)c2cccc(C)c2)cc1	0	-10	0	-2	9
Cc1sc(NC(=O)c2ccco2)c(CN2CCN(c3ccc(F)cc3)CC2)c1C	-5	33*	1	-4	1
CCOC(=O)C1CCCN(C/C=C/c2ccccc2)C1 (centres undefined)	-21	30*	5	-24	5
O=C(COc1ccc(Cl)cc1)Nc1ccc2c(c1)CCC2	-23	39*	1	-22	-2
Cc1ccc(NC2=C(NCCO)C(=O)c3ccccc3C2=O)cc1	10	-4	0	60*	8
CCN(CC)C(=O)CN1C(=O)/C(=C/c2ccccc2)SC1=S	2	-9	0	-10	-3
S=C(Nc1cc(Cl)cc(Cl)c1)NC1CCN(Cc2ccccc2)CC1	-28	72*	3	-26	-3
SMILES	D2 PAM-1	D2 antagonist	D2 ag-1	D2 PAM-2	D2 ag-2
CCOC(=O)CSc1nc2c(sc(=S)n2-c2ccccc2)c(=O)n1-c1ccc(OC)cc1OC	-1	1	0	-4	-1
CCN(CC)S(=O)(=O)c1cccc(NC(=O)CN2C(=O)NC3(CCOc4ccccc43)C2=O)c1 (centres undefined)	-5	12	1	-6	3
Cc1noc(C)c1C(=O)OCC(=O)NC1CCCCC1C (centres undefined)	37*	-10	1	-46	-5
O=c1c(Cl)nc2cc(Cl)ccc2n1CCNc1ncc(C(F)(F)F)cc1Cl	47*	1	0	18	-2
O=C(NCc1ccc(F)cc1)C(c1ccccc1)N(CC1CCCO1)C(=O)Cn1nnc2ccccc21 (centres undefined)	2	-1	0	2	-1
O=C(CC1CC2CCC1C2)N1CCN(S(=O)(=O)c2ccccc2C(F)(F)F)CC1 (centres undefined)	3	10	0	2	13
O=C(Nc1cccc(CNCCc2c[nH]c3ccccc23)c1)c1ccccc1Cl	-34	72*	22	-24	-4
Cc1ccc(C(=O)Oc2oc(-c3ccccc3)nc2C=Nc2ccc(N(C)C)cc2)cc1	39*	-8	-2	-18	-1
CC(N=C1NS(=O)(=O)c2ccccc21)C(=O)NCCCc1ccccc1 (centres undefined)	nt	nt	nt	-37	3
O=C(ONC1=NCCCCC1)c1ccc(Cl)cc1	5	7	1	?	?
CCN1CCc2c(sc(NC(=O)c3ccc(S(=O)(=O)N(C)c4ccccc4)cc3)c2C(=O)NC)C1	1	1	38*	-2	-7
CNCc1c(OCc2ccc(F)cc2)ccc2ccccc12	-15	74*	0	-7	-2
Cc1nn(CC(=O)Nc2ccc(Br)cc2F)c(=O)c2cccn12	-6	47*	0	2	-4
CC1Cc2nc(SCC(=O)N3CCc4ccccc43)n(C)c(=O)c2S1 (centres undefined)	-6	7	2	4	0
CC(C)N(C(=O)CSc1nc2ccccc2n1Cc1ccccc1)C(C)C	36*	-25	-1	-17	-6
CC(=O)C1=NOC(CNC(=O)c2c(-c3ccccc3Cl)noc2C)C1 (centres undefined)	32*	-6	0	-2	7
CCCCCOC(=O)Cn1c(=O)c2c(nc(N3CCOCC3)n2C)n(C)c1=O	1	10	0	-9	-3
Cn1c(SCc2nc3ccccc3c(=O)[nH]2)nc2ccccc21	0	8	0	-11	-3
Cc1ccccc1OCC(=O)Nc1ccccc1-c1ccccc1NC(=O)COc1ccccc1C	-3	-1	0	-20	-4
CS(=O)(=O)c1ccc2nc(NC(=O)c3cc([N+](=O)[O-])cc([N+](=O)[O-])c3)sc2c1	1	7	1	99*	?
COc1cc(C(=O)OC(C)CN2CCN(C)CC2)cc(OC)c1OC (centres undefined)	1	-3	0	-10	-2
COc1ccc(OC)c(NC(=O)CCCSc2ccccc2)c1	-2	-7	0	4	1
O=C(CCCc1ccccc1)Nc1ccnn1C1CCN(Cc2ccccc2)CC1	-34	41*	1	-30	-6
CCOC(=O)N1CCN(S(=O)(=O)c2ccc3c(c2)CC(C)N3C(C)=O)CC1 (centres undefined)	5	10	4	-8	0
CCN1CCN(CCCNC(=O)CCc2nc(-c3ccc(OC)cc3)no2)CC1	-15	-10	1	-2	-2
O=C(NC1CCN(Cc2ccc(Cl)c(Cl)c2)CC1)c1ccccc1	-29	81*	-2	-37	2
